Reference: PubChem BioAssay (Tox21)
Records with an inconclusive call do not appear. Calls of active or inactive are those of the source. Unless noted, calls come from the whole dose curve; as a rule, active = well fitted curve in the direction sought with a large enough effect in the repeat runs; inconclusive = weak or mixed curves; inactive = no such curve, though single readings can be large; an effect the other way counts as inactive or inconclusive.

Key:
[1] = qHTS assay to identify small molecule agonists of the estrogen receptor alpha (ER-alpha) signaling pathway in the presence of an antagonist - cell viability counter screen (AID 1259386);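 note: series mostly up to about 92 µM; cells exposed to compounds for 22 h at 37 °C before the viability read; nearly all actives have a fitted effect of over 30% in size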
Procedure, shortened: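 VM7Luc4E2 cells (endogenous full-length ER-alpha, 4×ERE-luciferase) were held 5 days in phenol red-free medium with 10% charcoal-stripped FBS, plated, then given 10.0nM ICI-182,780 and compounds at 15 concentrations for 22hr at 37C; viability read by CellTiter-Fluor fluorescence.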

[2] = target: Progesterone receptor (Homo sapiens) (UniProt P06401); test: qHTS assay to identify small molecule agonists of the progesterone receptor (PR) signaling pathway (AID 1346784; calls by dose curve; note: nearly all actives have a fitted effect of over 30% in size)
Chain of Progesterone receptor (Homo sapiens) (P06401 whole entry, looked up): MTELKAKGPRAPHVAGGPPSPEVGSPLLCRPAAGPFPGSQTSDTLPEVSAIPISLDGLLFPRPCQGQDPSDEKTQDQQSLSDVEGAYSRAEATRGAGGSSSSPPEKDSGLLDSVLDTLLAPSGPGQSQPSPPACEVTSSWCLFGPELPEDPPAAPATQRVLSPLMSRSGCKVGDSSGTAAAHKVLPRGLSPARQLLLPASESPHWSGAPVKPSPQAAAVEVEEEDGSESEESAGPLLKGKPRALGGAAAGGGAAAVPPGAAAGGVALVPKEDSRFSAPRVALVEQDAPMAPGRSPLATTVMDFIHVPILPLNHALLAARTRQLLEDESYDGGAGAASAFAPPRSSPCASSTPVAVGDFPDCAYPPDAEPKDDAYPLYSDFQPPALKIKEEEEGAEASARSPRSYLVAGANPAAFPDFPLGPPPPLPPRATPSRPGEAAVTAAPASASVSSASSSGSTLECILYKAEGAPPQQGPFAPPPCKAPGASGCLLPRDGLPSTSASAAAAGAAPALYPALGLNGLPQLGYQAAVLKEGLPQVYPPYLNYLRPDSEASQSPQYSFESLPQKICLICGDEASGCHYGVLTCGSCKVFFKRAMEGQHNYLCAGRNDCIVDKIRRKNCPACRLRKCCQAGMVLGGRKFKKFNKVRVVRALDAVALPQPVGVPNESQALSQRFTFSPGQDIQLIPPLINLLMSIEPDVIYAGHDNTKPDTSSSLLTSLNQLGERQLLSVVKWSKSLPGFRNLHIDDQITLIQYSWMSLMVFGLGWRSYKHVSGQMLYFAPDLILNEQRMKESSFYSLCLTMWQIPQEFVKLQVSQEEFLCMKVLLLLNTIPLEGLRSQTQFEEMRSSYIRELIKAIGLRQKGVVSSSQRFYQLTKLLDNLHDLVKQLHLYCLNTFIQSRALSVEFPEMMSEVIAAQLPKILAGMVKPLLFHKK
Procedure, shortened: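 Agonist mode, quantitative HTS format in a HEK 293T line expressing a UAS-controlled beta-lactamase reporter; 16 hr compound exposure at 37C in 2% charcoal-stripped FBS, then LiveBLAzer B/G FRET fluorescence.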

[3] = target: Progesterone receptor (Homo sapiens) (UniProt P06401); test: qHTS assay to identify small molecule antagonists of the progesterone receptor (PR) signaling pathway (AID 1346795; active = well fitted inhibition curve with a large enough effect in the signal ratio in the repeat runs, not every such curve was filed as active; the % refers to the signal ratio; note: potency is the fitted concentration of half-maximal effect)
Procedure, shortened: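 HEK293T PR-UAS-bla reporter cells in charcoal-stripped serum (2%) received compound after a 6 hr settling period, followed by R5020 agonist at 1 nM final; 16 hr incubation preceded the FRET substrate step and fluorescence measurement.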

[4] = qHTS assay to identify small molecule agonists of the progesterone receptor (PR) signaling pathway - cell viability counter screen (AID 1346799; calls by dose curve; note: nearly all actives have a fitted effect of over 45% in size; note: potency is the fitted concentration of half-maximal effect)
Procedure, shortened: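 Counter screen for cytotoxicity: compound-treated PR-UAS-bla HEK293T cells (16 hr, 37C, 5% CO2) were assayed with CellTiter-Glo, luminescence measured after 30 min at room temperature.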

[5] = qHTS assay to identify small molecule antagonists of the TGF-beta/Smad signaling pathway - cell viability counter screen (AID 1346824); note: nearly all actives have a fitted effect of over 50% in size
Procedure, shortened: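 Cytotoxicity counter-screen run in the same wells as the beta-lactamase Smad reporter read: CellTiter-Glo luminescence after 30 min at room temperature. HEK 293T SBE-bla cells had 5 hr compound exposure at 37 C with TGF-beta1 (0.25 ng/mL stock).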

[6] = qHTS assay to identify small molecule agonists of the TGF-beta/Smad signaling pathway - cell viability counter screen (AID 1346829); note: top concentration of the series differs between compounds; nearly all actives have a fitted effect of over 45% in size
Procedure, shortened: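 HEK 293T SBE-bla line, 5 hr compound exposure at 37 C, multiplexed CellTiter-Glo viability read by luminescence.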

[7] = qHTS assay to identify small molecule agonists of the TGF-beta/Smad signaling pathway (AID 1346859; active = well fitted activation curve with a large enough effect in the signal ratio in the repeat runs, not every such curve was filed as active; the % refers to the signal ratio; note: series mostly up to about 77 µM)
Procedure, shortened: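 Smad-responsive beta-lactamase reporter cells (HEK 293T) received compounds from DMSO stocks after overnight attachment, were incubated 5 hr, then treated 2 hr with FRET substrate before dual-emission fluorescence measurement (405 nm excitation).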

[8] = qHTS assay to identify small molecule antagonists of the progesterone receptor (PR) signaling pathway - cell viability counter screen (AID 1346798); note: nearly all actives have a fitted effect of over 50% in size; note: potency is the fitted concentration of half-maximal effect; for activity change, negative = cytotoxicity: series mostly up to about 92 µM
Procedure, shortened: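 Same-well multiplex: after 16 hr at 37C with compound and R5020 stimulation, HEK293T cells carrying a UAS-bla reporter received LiveBLAzer substrate (2 hr RT), then CellTiter-Glo (30 min RT) for luminescent viability.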

[9] = target: Thyrotropin-releasing hormone receptor (Homo sapiens) (UniProt P34981); test: qHTS assay to identify small molecule antagonists of the thyrotropin-releasing hormone receptor (TRHR) signaling pathway (AID 1346877; active = well fitted inhibition curve with a large enough effect in the repeat runs, not every such curve was filed as active; note: series mostly up to about 51 µM)
Chain of Thyrotropin-releasing hormone receptor (Homo sapiens) (P34981 whole entry, looked up): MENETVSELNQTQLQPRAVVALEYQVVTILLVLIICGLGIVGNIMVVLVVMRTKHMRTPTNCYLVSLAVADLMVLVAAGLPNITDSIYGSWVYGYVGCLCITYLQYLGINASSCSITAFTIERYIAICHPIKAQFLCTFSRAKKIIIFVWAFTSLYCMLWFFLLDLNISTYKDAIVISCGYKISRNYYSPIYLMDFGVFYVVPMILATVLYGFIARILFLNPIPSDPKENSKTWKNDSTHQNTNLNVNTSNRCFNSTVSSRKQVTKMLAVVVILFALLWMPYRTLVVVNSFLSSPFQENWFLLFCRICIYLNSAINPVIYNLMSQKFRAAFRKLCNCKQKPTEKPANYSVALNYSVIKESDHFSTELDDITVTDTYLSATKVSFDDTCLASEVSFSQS
Procedure, shortened: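 TRHR-expressing HEK293 cells were seeded, cultured 18 h at 37 °C, then loaded with calcium dye for 2 h. Compounds were pre-incubated 5 min at room temperature before 1 nM TRH (final) was added, and kinetic fluorescence was recorded for 3 min.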
% is set by controls: 0 for no effect and ±100 for the full control effect.

C=C(C)[C@H]1CC=C(C)CC1
inactive: outcome [1] | Potency [2] | Potency [3] | Potency [4] | outcome [5] | outcome [6] | outcome [7]

NC(=O)Nc1nc2ccccc2[nH]1
inactive: Potency [2] | Potency [3] | Potency [8] | Potency [4] | outcome [5] | outcome [6] | outcome [7]

C=C(C)C(=O)NCCCN(C)C
inactive: outcome [1] | Potency [2] | Potency [3] | Potency [4] | outcome [5] | outcome [6] | outcome [7] | outcome [9]

CC/C=C\CCCCO
inactive: outcome [1] | Potency [2] | Potency [3] | Potency [4] | outcome [7] | outcome [9]

OCCCCCCO
inactive: outcome [1] | outcome [5] | outcome [6] | outcome [7] | outcome [9]
active: Potency [8] 61.9 µM | Potency [4] 19.6 µM

CC1=CC(C)C(C=O)C(C)C1 (stereo not drawn)
inactive: outcome [1] | Potency [2] | Potency [4] | outcome [5] | outcome [6] | outcome [7]

CCCC(=O)O[C@]1(C(=O)CCl)[C@@H](C)C[C@H]2[C@@H]3CCC4=CC(=O)C=C[C@]4(C)[C@@]3(F)C(=O)C[C@@]21C
inactive: outcome [1] | outcome [5] | outcome [6] | outcome [7] | outcome [9]

C(=C(c1ccccc1)c1ccccc1)c1ccccc1
active: Potency [3] 12.2 µM
inactive: Potency [2] | Potency [8] | outcome [5] | outcome [6] | outcome [7] | outcome [9]

C/C=C1\C(=O)C[C@H]2[C@@H]3CCC4=CC(=O)CC[C@]4(C)[C@H]3CC[C@]12C
inactive: outcome [1] | outcome [6]

CCCCN(CCO)CCO
inactive: outcome [1] | Potency [3] | Potency [8] | outcome [5] | outcome [6] | outcome [7] | outcome [9]

O=C(O)Cc1cc(I)c(Oc2cc(I)c(O)c(I)c2)c(I)c1
active: Potency [3] 18.9 µM
inactive: outcome [1] | Potency [8] | outcome [5] | outcome [6] | outcome [7]

O=C(O)/C=C/c1ccc(/C=C/C(=O)O)cc1
inactive: outcome [1] | Potency [2] | Potency [3] | Potency [8] | outcome [5] | outcome [6] | outcome [7] | outcome [9]

CCCCCCCCCCCl
inactive: outcome [1] | Potency [2] | Potency [3] | Potency [4] | outcome [5] | outcome [6] | outcome [7] | outcome [9]

O=C1C(CCS(=O)c2ccccc2)C(=O)N(c2ccccc2)N1c1ccccc1 (stereo not drawn)
inactive: outcome [1] | Potency [2] | Potency [3] | Potency [8] | Potency [4] | outcome [6] | outcome [7] | outcome [9]

Cc1c(C)n(CCN(C)C)c2ccc(C(=O)OCCN(C)C)cc12
inactive: outcome [1] | outcome [5] | outcome [6] | outcome [7] | outcome [9]

CCn1c(=O)c2c(nc(/C=C/c3ccc(OC)c(OC)c3)n2C)n(CC)c1=O
inactive: outcome [1] | Potency [2] | Potency [3] | outcome [5] | outcome [6] | outcome [7] | outcome [9]

OC/C=C/c1ccccc1
inactive: Potency [2] | Potency [3] | Potency [8] | Potency [4] | outcome [5] | outcome [6] | outcome [7]

CCCCOCC(C)OCC(C)O (stereo not drawn)
inactive: Potency [2] | Potency [3] | Potency [8] | Potency [4] | outcome [6] | outcome [7] | outcome [9]

CC(=O)OC(C)(C)C
inactive: outcome [1] | Potency [2] | Potency [3] | Potency [8] | Potency [4] | outcome [6] | outcome [7] | outcome [9]

CCC(=O)/C=C/c1ccc(OC)cc1
inactive: outcome [1] | Potency [2] | Potency [8] | outcome [6] | outcome [7] | outcome [9]

CN(C)C(=O)C(CCN1CCC(O)(c2ccc(Cl)cc2)CC1)(c1ccccc1)c1ccccc1
inactive: outcome [1] | Potency [2] | Potency [8] | Potency [4] | outcome [5] | outcome [6] | outcome [9]

COc1cc(C)cc(O)c1
inactive: Potency [2] | Potency [3] | Potency [4] | outcome [6] | outcome [7]

O=[N+]([O-])c1ccc(Oc2ccc([N+](=O)[O-])cc2)cc1
active: Potency [3] 3.94 µM
inactive: outcome [1] | Potency [2] | outcome [5] | outcome [6] | outcome [7]

c1ccc(SCCSc2ccccc2)cc1
inactive: Potency [2] | Potency [8] | Potency [4] | outcome [5] | outcome [7] | outcome [9]

CC(C)(O)c1ccccc1
active: Potency [8] 52.2 µM | Potency [4] 58.6 µM
inactive: Potency [3] | outcome [7] | outcome [9]

[O-][N+](=Nc1ccccc1)c1ccccc1
inactive: outcome [1] | Potency [2] | Potency [3] | Potency [4] | outcome [5] | outcome [6] | outcome [7] | outcome [9]

Nc1[nH]c(=O)ncc1F
inactive: outcome [1] | Potency [2] | Potency [3] | Potency [4] | outcome [5] | outcome [6] | outcome [7]

CSc1nc(NC2CC2)nc(NC(C)(C)C)n1
active: Potency [3] 61.1 µM
inactive: outcome [1] | Potency [2] | Potency [4] | outcome [5] | outcome [7]

Cc1ccc(Nc2ccc(O)c3c2C(=O)c2ccccc2C3=O)cc1
inactive: outcome [1] | Potency [2] | Potency [3] | Potency [8] | outcome [5] | outcome [7] | outcome [9]

CC(O)CN(CCCN(C)C)CCCN(C)C (stereo not drawn)
inactive: outcome [1] | Potency [2] | Potency [3] | Potency [8] | Potency [4] | outcome [6] | outcome [7] | outcome [9]

Cc1nc(-c2ccc(OCC(C)C)c(C#N)c2)sc1C(=O)O
inactive: Potency [2] | Potency [8] | Potency [4] | outcome [6]

CC(=O)N[C@@H](CCC(N)=O)C(=O)O
inactive: Potency [2] | Potency [3] | Potency [8] | Potency [4] | outcome [5] | outcome [6] | outcome [7] | outcome [9]

COCc1ccc(COC)cc1
inactive: outcome [1] | Potency [2] | Potency [8] | Potency [4] | outcome [7] | outcome [9]

C=C(C)C(=O)NCCC[N+](C)(C)C
inactive: outcome [1] | Potency [2] | Potency [3] | Potency [4] | outcome [5] | outcome [6] | outcome [7]

Nc1cc(N)cc(C(=O)O)c1
inactive: Potency [2] | Potency [8] | Potency [4] | outcome [5] | outcome [6] | outcome [7]

COc1cc(C(=O)N2CCOCC2)cc(OC)c1OC
inactive: outcome [1] | Potency [4] | outcome [5] | outcome [7]

Cn1ccc2cc3c(cc21)CCN3C(=O)Nc1cccnc1
inactive: activity change, negative = cytotoxicity [1] -5.2% [at 19 µM] | activation [2] 1.39% [at 19 µM] | activity change, negative = inhibition [3] -0.261% [at 18.9 µM] | activity change, negative = cytotoxicity [8] -18% [at 18.9 µM] | activity change, negative = cytotoxicity [4] 0.965% [at 19 µM] | activity change, negative = cytotoxicity [6] -1.62% [at 15.8 µM] | activation [7] 2.76% [at 15.8 µM] | activity, negative = inhibition [9] -16.1% [at 10.5 µM]

CC(CCO)CCCC(C)(C)O (stereo not drawn)
inactive: Potency [2] | Potency [3] | Potency [8] | Potency [4] | outcome [5] | outcome [6] | outcome [7] | outcome [9]
